Measured values from PubChem BioAssay (NCATS).
Inconclusive results are not listed. Where a call stands in place of a potency, no number is given. The source made the active and inactive calls. Calls follow the shape of the dose curve; as a rule, active = well fitted curve in the direction sought with a large enough effect; inconclusive = small, poorly fitted or top-dose-only effect, or another doubt; inactive = no such curve, though single readings can be large; an effect the other way counts as inactive or inconclusive.

Tested on: Zika virus NS2B-NS3 protease (unlinked complex)
Assay: Confirmatory screen GU AMC qHTS for Zika virus inhibitors (AID 1347153); also: nearly all actives have a fitted effect of over 70% in size
Details: Recombinant NS2B-NS3 protease, AMC substrate fluorescence; series mostly up to 57.1 µM
From the text: Assay Submitters (PI): Avindra Nath, Ph.D., National Institute of Neurological Disorders and Stroke (NINDS), Bethesda, MD Radhakrishnan Padmanabhan, Ph.D., Georgetown University (GU), Washington D.C. Zika Virus causes congenital defects, including microcephaly and is associated with Guillain-Barre syndrome, eningoencephalitis and myelitis in infected adult. […] Using a target-based approach, we hope to establish a screening paradigm to uncover novel, cell-active NS2B-NS3 protease (Zika Virus) specific inhibitors from NCATS' collection of small molecules using qHTS. […] Active compounds in the primary screen are re-acquired and re-screened to confirm NS2B-NS3 protease inhibition. Early Translation Branch (ETB) National Center for Advancing Translational Sciences (NCATS), Rockville, MD National Institute of Health (NIH), Bethesda, Maryland
Materials: Padmanabhan lab provided the NS2B hydrophilic domain and NS3 protease domain in a noncovalent complex used for the unlinked assay. Control compound aprotinin is obtained from Thermo Scientific (#78432; Waltham, Massachusetts). NS2B-NS3 AMC substrate (Bz-Nle-Lys-Arg-Arg-AMC; Nle-KRR-AMC) purchased from Bachem (#I-1995; Torrance, CA). Ac-VKTGKR-AMC purchased from Genscript or Bachem, Ac-FAAGKR-AMC purchased from Genscript, Ac-GLVKRR-AMC purchased from Genscript, Ac-LKKR-AMC purchased from Genscript. GU AMC unlinked NS2B-NS3 protease qHTS protocol: Briefly, 3 microL of Zika virus unlinked NS2B-NS3 protease (25 nM for linked final concentration), in assay buffer (10 mM Tris-HCl pH 8.0 with 0.01% Tween 20) was dispensed into a 1,536-well solid-bottom black plate (Greiner Bio One, Monroe, NC). Twenty-three nL of compounds (final concentration range 7.28 nM to 114 microM) or control Aprotinin (final concentration range 3.47 nM to 114 microM) were transferred via Wako Pin-tool (Wako Automation, Richmond, VA). Samples were incubated (room temperature, protected from light) for 15 minutes followed by a 1 microL AMC substrate addition of (final concentration of 10 microM; Km = 18.3 µM). Plates were then read immediately on a ViewLux High-throughput CCD imager (PerkinElmer, Waltham, MA) equipped with standard UV fluorescence optics (340(30) nm excitation, 450(20) nm emission) then incubated (room temperature, protected from light) for 15 minutes (~20% conversion). The change in fluorescence intensity over the 15-minute reaction period was normalized against no-inhibitor and no-enzyme controls and the resulting percent inhibition data were fitted to a 4-parameter Hill equation. Aprotinin was used as the intraplate control.
Potency is read from the fitted curve at half-maximal effect.

SMILES | Potency
CNC(=O)c1cccc(-c2ccc3c(N4CCOC[C@H]4C)nc(N4CCOC[C@H]4C)nc3n2)c1 | inactive
CC(C)c1cc(C(C)C)c(CC(=O)NS(=O)(=O)Oc2c(C(C)C)cccc2C(C)C)c(C(C)C)c1 | 11.1 µM (active)
Cc1ccc(-n2[nH]c(C)c(N=Nc3cccc(-c4cccc(C(=O)O)c4)c3O)c2=O)cc1C | 15.2 µM (active)
CCCCCCCCc1ccc(CCC(N)(CO)CO)cc1 | inactive
COc1ccc(S(=O)(=O)Nc2cc(-c3c(O)ccc4ccccc34)c(O)c3ccccc23)cc1 | 24.1 µM (active)
C[C@@H](NCc1cc2ccccc2[nH]1)c1cccc2ccccc12 | inactive

Tested on: Zika virus NS2B-NS3 protease
Assay: Primary screen GU AMC qHTS for Zika virus inhibitors (AID 1347154); also: nearly all actives have a fitted effect of over 70% in size
Details: Zika NS2B-NS3 unlinked protease, AMC fluorogenic substrate; series mostly up to 54.1 µM
Summary of the method: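 Unlinked Zika NS2B hydrophilic domain–NS3 protease complex at 25 nM in 10 mM Tris-HCl pH 8.0, 0.01% Tween 20, with an AMC peptide substrate. Fluorescence change (340/450 nm) over 15 min at room temperature, normalized to controls, fitted to 4-parameter Hill.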

SMILES | Potency
CC(N[C@H]1CCCC[C@H]1NC(=O)c1ccc(Cl)cc1)c1cccc2ccccc12 (some centres not stated) | inactive
COC[C@H](NC(=O)c1cnc(C)s1)C(=O)N[C@@H](COC)C(=O)N[C@@H](Cc1ccccc1)C(=O)[C@@]1(C)CO1 | inactive
C[C@H](NCc1ccc2c(c1)nc(NC(=O)c1ccc(-c3cn[nH]c3)s1)n2CCc1ccccc1)C(C)(C)C | inactive
CN(N=O)C(=O)N[C@H]1C(O)OC(CO)[C@@H](O)[C@H]1O (some centres not stated) | inactive
O=C(O)C=Cc1ccc(Cn2ccnc2)cc1 | inactive
C=C1C[C@@]2(O)O[C@@]3(C[C@H]2C(C)C)[C@H](C)CC[C@H]13 | inactive
Cc1cc(Nc2ncc3c(n2)N(C)C(=O)N(c2cc(NC(=O)c4cccc(C(F)(F)F)c4)ccc2C)C3)n(C)n1 | inactive
O=C(C=CC#Cc1cccc(NS(=O)(=O)c2ccccc2)c1)NO | inactive
O=c1[nH]c(=O)n([C@H]2C[C@@H](O)[C@@H](CO)O2)cc1F | inactive
CNC(=O)c1cccc(-c2ccc3c(N4CCOC[C@H]4C)nc(N4CCOC[C@H]4C)nc3n2)c1 | 24.1 µM (active)
O=C(NCc1ccccc1)[C@H](Cc1ccccc1)NC(=O)[C@@H]1O[C@@H]1C(=O)NCCc1ccc(O)cc1 | inactive
Cc1cc(C(=O)NOCCO)c(Nc2ccc(I)cc2F)n(C)c1=O | inactive
CCCc1nc(C(C)(C)O)c(C(=O)O)n1Cc1ccc(-c2ccccc2-c2nn[nH]n2)cc1 | inactive
Cc1ccc2nc(NCCN)c3ncc(C)n3c2c1 | inactive
O=C1c2c(O)cccc2[C@@H]([C@@H]2O[C@H](CO)[C@@H](O)[C@H](O)[C@H]2O)c2cc(CO)cc(O)c21 | inactive
CC(C(C)N1CC(=O)NC(=O)C1)N1CC(=O)NC(=O)C1 (configuration not stated) | inactive

SMILES | Potency
CCCCCCCCc1ccc(CCC(N)(CO)CO)cc1 | inactive
N#Cc1c(NC(=O)c2cccc3ccccc23)sc2c1CCCC2 | inactive
CON=C(C(=O)N[C@@H]1C(=O)N2C(C(=O)O)=C(CSC(=O)c3ccco3)CS[C@H]12)c1csc(N)n1 | inactive
O=S(=O)(O)CCSSCCS(=O)(=O)O | inactive
COc1ccc(S(=O)(=O)Nc2cc(-c3c(O)ccc4ccccc34)c(O)c3ccccc23)cc1 | 24.1 µM (active)
COc1ccc(C[C@@H](C)[C@@H](C)Cc2ccc(OC)c(OC)c2)cc1OC | inactive
C=CC(=O)Nc1cc(NC(=O)c2ccc(C)c(NC(=O)c3ccno3)c2)cc(C(F)(F)F)c1 | inactive
Cc1ccc([N+](=O)[O-])cc1S(=O)(=O)N(C)N=Cc1cnc2ccc(Br)cn12 | inactive
COc1ccc(Nc2cc(-c3cnc(N)nc3)nc(N3CCOCC3)n2)cn1 | inactive
COc1cc(C(=O)NC2CCN(C)CC2)ccc1Nc1ncc2c(n1)N(C1CCCC1)CCC(=O)N2C(C)C | inactive
CN1CCCN(C(=O)c2cccc(-c3ccc(C=C4C(=O)Nc5ccc(Cl)cc54)o3)c2)CC1 | inactive
N=c1ccn2c(n1)O[C@H]1[C@@H](O)[C@@H](CO)O[C@H]12 | inactive
O=C(O)C[C@H](O)C[C@H](O)C=Cc1c(C2CC2)nc2ccccc2c1-c1ccc(F)cc1 | inactive
O=C1CSC(=O)N1C(CCc1ccncc1)COc1ccc(-c2cccc([N+](=O)[O-])c2)cc1 (configuration not stated) | inactive
CCCNS(=O)(=O)Nc1ncnc(OCCOc2ncc(Br)cn2)c1-c1ccc(Br)cc1 | inactive

Tested on: not listed separately
Assay: ZIKV-mCherry secondary qHTS for Zika virus inhibitors (AID 1347158)
Details: Vero cells, ZIKV-mCherry infection imaging, 48-72 h; series mostly up to 49.2 µM
Summary of the method: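 Vero, 5,000 cells/well, o/n 37 °C; cpd pin-transferred in DMSO; ZIKV-mCherry MOI 1, 48-72 h 37 °C; 32% PFA stock fix, Hoechst; imaged 10x DAPI/mCherry; mCherry+ threshold 450 RFU; % infection.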

SMILES | Potency
CC(C)c1cc(C(C)C)c(CC(=O)NS(=O)(=O)Oc2c(C(C)C)cccc2C(C)C)c(C(C)C)c1 | 3.16 µM (active)
Cc1ccc(-n2[nH]c(C)c(N=Nc3cccc(-c4cccc(C(=O)O)c4)c3O)c2=O)cc1C | inactive
CCCCCCCCc1ccc(CCC(N)(CO)CO)cc1 | inactive
COc1ccc(S(=O)(=O)Nc2cc(-c3c(O)ccc4ccccc34)c(O)c3ccccc23)cc1 | inactive

Tested on: not listed separately
Assay: Confirmatory screen NINDS Rhodamine qHTS for Zika virus inhibitors (AID 1347161); also: nearly all actives have a fitted effect of over 60% in size
Details: purified enzyme assay, Rhodamine110 substrate fluorescence, 15 min; series mostly up to 114 µM
Summary of the method: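 Purified linked NS2B-NS3 protease (NS2B hydrophilic domain joined to NS3 protease by flexible linker), 25 nM in 10 mM Tris-HCl pH 8.0, 0.01% Tween 20. Compounds titrated, 15 min preincubation at room temperature; 1.5 microM Rhodamine110 substrate, FITC fluorescence change over 15 min.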

SMILES | Potency
CNC(=O)c1cccc(-c2ccc3c(N4CCOC[C@H]4C)nc(N4CCOC[C@H]4C)nc3n2)c1 | inactive
CC(C)c1cc(C(C)C)c(CC(=O)NS(=O)(=O)Oc2c(C(C)C)cccc2C(C)C)c(C(C)C)c1 | 2.21 µM (active)
Cc1ccc(-n2[nH]c(C)c(N=Nc3cccc(-c4cccc(C(=O)O)c4)c3O)c2=O)cc1C | 2.21 µM (active)
CCCCCCCCc1ccc(CCC(N)(CO)CO)cc1 | inactive
COc1ccc(S(=O)(=O)Nc2cc(-c3c(O)ccc4ccccc34)c(O)c3ccccc23)cc1 | 8.77 µM (active)
C[C@@H](NCc1cc2ccccc2[nH]1)c1cccc2ccccc12 | inactive
